# Results reported in PubChem BioAssay (Tox21).
# Several values for one entry are separate records, joined by “and”; a condition that tells them apart may be missing. Equal entries are not always repeated. Results filed as inconclusive are left out. Where a call stands in place of a potency, no number is given. Activity calls are given as the source filed them. Unless noted, calls come from the whole dose curve; as a rule, active = well fitted curve in the direction sought with a large enough effect in the repeat runs; inconclusive = weak or mixed curves; inactive = no such curve, though single readings can be large; an effect the other way counts as inactive or inconclusive.
# What was measured:
# [1] = target: Acetylcholinesterase (Homo sapiens) (UniProt P22303); test: Acetylcholinesterase (AChE) small molecule antagonists: enzyme-based qHTS assay with human liver microsomes (AID 1347399; calls by dose curve; note: nearly all actives have a fitted effect of over 60% in size); conditions: Potency: qHTS inhibition; outcome: qHTS inhibition
# Procedure, shortened: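 Recombinant human AChE (50 mU/mL in the enzyme mix) and human liver microsomes (0.25 mg/mL final) were preincubated with compound and NADPH (0.25 mg/mL final) for 30 min at 37 C. Acetylthiocholine/DTNB was then added; thiocholine was read colorimetrically after 10 min at room temperature.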
# [2] = target: Cytochrome P450 2C19 (Homo sapiens) (UniProt P33261); test: Cytochrome P450 Family 2 Subfamily C Member 19 (CYP2C19) small molecule antagonists: luciferase reporter qHTS assay (AID 1671197); note: nearly all actives have a fitted effect of over 65% in size; note: potency is the fitted concentration of half-maximal effect; for activity change, negative = inhibition: series mostly up to about 120 µM
# Procedure, shortened: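 P450-Glo CYP2C19 system: enzyme-substrate mix with compound 10 min at room temperature, then NADPH regeneration solution, 1 h at 37C. Proluciferin-to-luciferin conversion detected by luminescence after 20 min with detection reagent; ketoconazole as positive control.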
# [3] = target: Cytochrome P450 2C9 (Homo sapiens) (UniProt P11712); test: Cytochrome P450 Family 2 Subfamily C Member 9 (CYP2C9) small molecule antagonists: luciferase reporter qHTS assay (AID 1671198); note: nearly all actives have a fitted effect of over 50% in size; note: potency is the fitted concentration of half-maximal effect; for activity change, negative = inhibition: series mostly up to about 120 µM
# Procedure, shortened: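 CYP2C9 activity was measured with a P450-Glo proluciferin substrate. Enzyme–substrate mix was held with compound for 10 min at room temperature, then NADPH regeneration solution was added for 1 h at 37C. Luciferin product was read as luminescence.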
# [4] = target: Cytochrome P450 1A2 (Homo sapiens) (UniProt P05177); test: Cytochrome P450 Family 1 Subfamily A Member 2 (CYP1A2) small molecule antagonists: luciferase reporter qHTS assay (AID 1671199); note: nearly all actives have a fitted effect of over 50% in size; note: potency is the fitted concentration of half-maximal effect; for activity change, negative = inhibition: series mostly up to about 120 µM
# Procedure, shortened: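 Inhibition of CYP1A2 conversion of proluciferin to luciferin, detected by luminescence. Reaction run 1 h at room temperature with NADPH regeneration after brief compound preincubation.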
# [5] = target: Voltage-gated inwardly rectifying potassium channel KCNH2 (Homo sapiens) (UniProt Q12809); test: Human Ether-a-go-go-Related Gene (hERG) channel small molecule antagonists: fluorescence cell-based qHTS assay (AID 1671200); note: nearly all actives have a fitted effect of over 50% in size; note: potency is the fitted concentration of half-maximal effect;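 for activity change, negative = inhibition: hERG-expressing U2OS cells given a thallium stimulus after FluxOR II dye loading; series mostly up to about 77 µM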
# Procedure, shortened: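 Measured: Tl+ flux via fluorescence (480/540 nm) in hERG-expressing U2OS cells after 1 h dye loading at room temperature.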
# [6] = target: Cytochrome P450 3A4 (Homo sapiens) (UniProt P08684); test: Cytochrome P450 Family 3 Subfamily A Member 4 (CYP3A4) small molecule antagonists: luciferase reporter qHTS assay (AID 1671201); note: nearly all actives have a fitted effect of over 50% in size; note: potency is the fitted concentration of half-maximal effect; for activity change, negative = inhibition: series mostly up to about 120 µM
# Procedure, shortened: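 Setup: enzyme-substrate mix, compound pin transfer, 10 min RT. Reaction: NADPH regeneration solution, 1 h RT. Readout: detection reagent stops turnover, luminescence measured after 20 min, expressed in relative luminescence units.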
# [7] = target: Cytochrome P450 2D6 (Homo sapiens) (UniProt P10635); test: Cytochrome P450 Family 2 Subfamily D Member 6 (CYP2D6) small molecule antagonists: luciferase reporter qHTS assay (AID 1671196); note: nearly all actives have a fitted effect of over 50% in size; note: potency is the fitted concentration of half-maximal effect; for activity change, negative = inhibition: series mostly up to about 120 µM
# Procedure, shortened: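 P450-Glo format: CYP2D6 converts a proluciferin substrate to luciferin in an NADPH-driven reaction lasting 1 h at room temperature. Light output, proportional to CYP2D6 activity, reflects interference by test chemicals.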
# Chain of Cytochrome P450 3A4 (Homo sapiens) (P08684 whole entry, looked up): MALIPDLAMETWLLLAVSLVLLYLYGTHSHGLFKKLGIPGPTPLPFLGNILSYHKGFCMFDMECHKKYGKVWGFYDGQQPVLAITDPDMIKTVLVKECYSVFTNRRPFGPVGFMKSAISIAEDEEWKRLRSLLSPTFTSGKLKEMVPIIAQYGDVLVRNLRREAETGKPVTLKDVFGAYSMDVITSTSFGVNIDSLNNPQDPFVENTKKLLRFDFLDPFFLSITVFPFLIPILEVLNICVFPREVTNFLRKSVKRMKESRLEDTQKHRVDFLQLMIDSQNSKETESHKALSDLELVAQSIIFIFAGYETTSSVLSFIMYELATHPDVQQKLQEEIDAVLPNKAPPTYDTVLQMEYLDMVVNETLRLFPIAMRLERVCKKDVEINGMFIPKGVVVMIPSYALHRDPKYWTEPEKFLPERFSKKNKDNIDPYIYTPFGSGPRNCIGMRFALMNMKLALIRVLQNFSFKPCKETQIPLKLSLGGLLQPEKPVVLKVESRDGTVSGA
# Chain of Voltage-gated inwardly rectifying potassium channel KCNH2 (Homo sapiens) (Q12809 whole entry, looked up): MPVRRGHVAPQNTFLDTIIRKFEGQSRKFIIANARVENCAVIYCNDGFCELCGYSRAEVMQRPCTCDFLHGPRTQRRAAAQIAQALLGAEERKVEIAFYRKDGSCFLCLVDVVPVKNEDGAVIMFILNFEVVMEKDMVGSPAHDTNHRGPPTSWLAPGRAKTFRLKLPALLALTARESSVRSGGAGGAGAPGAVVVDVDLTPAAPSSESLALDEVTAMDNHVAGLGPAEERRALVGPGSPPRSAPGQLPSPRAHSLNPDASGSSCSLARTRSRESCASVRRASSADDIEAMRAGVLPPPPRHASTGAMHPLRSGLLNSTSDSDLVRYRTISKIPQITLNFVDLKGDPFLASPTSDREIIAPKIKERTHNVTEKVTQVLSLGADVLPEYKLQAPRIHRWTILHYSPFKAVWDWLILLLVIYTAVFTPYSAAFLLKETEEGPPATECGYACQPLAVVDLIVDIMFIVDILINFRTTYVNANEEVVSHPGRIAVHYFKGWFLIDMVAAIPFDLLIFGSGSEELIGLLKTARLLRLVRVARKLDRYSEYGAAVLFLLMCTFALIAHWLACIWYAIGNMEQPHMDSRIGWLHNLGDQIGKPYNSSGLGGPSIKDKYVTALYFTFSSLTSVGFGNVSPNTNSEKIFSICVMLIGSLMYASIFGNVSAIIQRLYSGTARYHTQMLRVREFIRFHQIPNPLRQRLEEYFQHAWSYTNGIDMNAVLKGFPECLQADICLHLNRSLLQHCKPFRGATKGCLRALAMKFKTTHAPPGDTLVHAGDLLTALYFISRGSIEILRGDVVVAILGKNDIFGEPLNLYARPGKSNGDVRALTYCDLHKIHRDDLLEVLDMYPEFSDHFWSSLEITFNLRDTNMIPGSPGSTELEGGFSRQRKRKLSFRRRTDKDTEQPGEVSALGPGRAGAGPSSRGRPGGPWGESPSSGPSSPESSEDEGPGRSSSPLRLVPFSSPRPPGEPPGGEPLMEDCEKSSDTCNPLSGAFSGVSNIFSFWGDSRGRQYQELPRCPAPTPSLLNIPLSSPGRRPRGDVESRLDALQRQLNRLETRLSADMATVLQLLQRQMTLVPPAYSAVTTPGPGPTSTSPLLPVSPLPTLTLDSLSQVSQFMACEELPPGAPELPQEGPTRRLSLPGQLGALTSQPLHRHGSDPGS
# Chain of Cytochrome P450 1A2 (Homo sapiens) (P05177 whole entry, looked up): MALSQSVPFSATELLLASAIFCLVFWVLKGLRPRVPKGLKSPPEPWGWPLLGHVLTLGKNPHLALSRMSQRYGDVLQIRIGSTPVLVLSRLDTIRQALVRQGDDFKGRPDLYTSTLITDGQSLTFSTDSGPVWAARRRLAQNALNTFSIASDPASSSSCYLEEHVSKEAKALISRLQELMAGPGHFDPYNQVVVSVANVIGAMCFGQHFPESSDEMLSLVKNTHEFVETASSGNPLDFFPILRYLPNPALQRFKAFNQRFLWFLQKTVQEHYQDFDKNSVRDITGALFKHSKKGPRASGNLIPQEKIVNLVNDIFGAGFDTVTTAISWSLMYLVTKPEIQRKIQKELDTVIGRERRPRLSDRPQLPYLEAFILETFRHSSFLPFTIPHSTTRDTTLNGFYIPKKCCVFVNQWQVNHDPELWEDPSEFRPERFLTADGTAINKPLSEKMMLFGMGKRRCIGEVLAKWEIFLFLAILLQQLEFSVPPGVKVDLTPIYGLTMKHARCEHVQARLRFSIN
# Chain of Cytochrome P450 2C9 (Homo sapiens) (P11712 whole entry, looked up): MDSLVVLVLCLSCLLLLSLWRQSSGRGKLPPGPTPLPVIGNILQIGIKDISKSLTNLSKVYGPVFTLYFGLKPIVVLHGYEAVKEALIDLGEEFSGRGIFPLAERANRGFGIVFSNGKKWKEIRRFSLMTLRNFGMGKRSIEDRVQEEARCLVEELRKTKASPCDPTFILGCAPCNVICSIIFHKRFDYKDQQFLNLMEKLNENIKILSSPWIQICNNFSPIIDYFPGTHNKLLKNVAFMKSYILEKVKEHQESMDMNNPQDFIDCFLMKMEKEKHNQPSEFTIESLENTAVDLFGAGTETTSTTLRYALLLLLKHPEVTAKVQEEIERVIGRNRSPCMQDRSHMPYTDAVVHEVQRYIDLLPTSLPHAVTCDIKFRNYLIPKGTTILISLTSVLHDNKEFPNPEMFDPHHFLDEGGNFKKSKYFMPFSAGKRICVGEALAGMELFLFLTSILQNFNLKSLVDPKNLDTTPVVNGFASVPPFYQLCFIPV
# Chain of Cytochrome P450 2D6 (Homo sapiens) (P10635 whole entry, looked up): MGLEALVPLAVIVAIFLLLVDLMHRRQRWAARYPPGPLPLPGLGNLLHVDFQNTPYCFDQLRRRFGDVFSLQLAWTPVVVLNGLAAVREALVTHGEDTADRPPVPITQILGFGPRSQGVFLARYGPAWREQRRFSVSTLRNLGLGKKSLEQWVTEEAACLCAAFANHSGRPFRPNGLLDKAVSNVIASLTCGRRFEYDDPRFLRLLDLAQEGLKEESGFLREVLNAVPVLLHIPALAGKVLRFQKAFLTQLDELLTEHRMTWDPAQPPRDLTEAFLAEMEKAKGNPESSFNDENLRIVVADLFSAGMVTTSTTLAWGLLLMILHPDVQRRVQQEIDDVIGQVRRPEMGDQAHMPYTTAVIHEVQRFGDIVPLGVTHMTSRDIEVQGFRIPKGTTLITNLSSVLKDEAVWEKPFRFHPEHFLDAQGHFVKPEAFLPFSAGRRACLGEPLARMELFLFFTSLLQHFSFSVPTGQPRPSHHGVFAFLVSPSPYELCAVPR
# Chain of Acetylcholinesterase (Homo sapiens) (P22303 whole entry, looked up): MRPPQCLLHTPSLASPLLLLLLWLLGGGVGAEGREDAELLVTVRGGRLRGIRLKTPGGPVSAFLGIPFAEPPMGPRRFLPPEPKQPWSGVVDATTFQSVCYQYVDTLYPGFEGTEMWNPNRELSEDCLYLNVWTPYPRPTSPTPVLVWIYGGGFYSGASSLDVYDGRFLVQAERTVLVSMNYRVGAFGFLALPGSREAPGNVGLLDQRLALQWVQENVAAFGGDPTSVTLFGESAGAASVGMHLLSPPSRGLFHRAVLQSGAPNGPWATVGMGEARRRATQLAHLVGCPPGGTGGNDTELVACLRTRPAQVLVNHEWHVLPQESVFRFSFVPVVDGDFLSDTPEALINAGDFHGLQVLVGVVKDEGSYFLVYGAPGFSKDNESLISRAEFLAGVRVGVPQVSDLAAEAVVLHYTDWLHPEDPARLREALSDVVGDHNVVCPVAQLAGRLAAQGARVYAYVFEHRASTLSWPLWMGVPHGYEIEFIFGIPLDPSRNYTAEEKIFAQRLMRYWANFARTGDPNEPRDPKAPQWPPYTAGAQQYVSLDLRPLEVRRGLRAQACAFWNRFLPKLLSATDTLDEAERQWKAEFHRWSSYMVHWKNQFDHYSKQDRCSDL
# Chain of Cytochrome P450 2C19 (Homo sapiens) (P33261 whole entry, looked up): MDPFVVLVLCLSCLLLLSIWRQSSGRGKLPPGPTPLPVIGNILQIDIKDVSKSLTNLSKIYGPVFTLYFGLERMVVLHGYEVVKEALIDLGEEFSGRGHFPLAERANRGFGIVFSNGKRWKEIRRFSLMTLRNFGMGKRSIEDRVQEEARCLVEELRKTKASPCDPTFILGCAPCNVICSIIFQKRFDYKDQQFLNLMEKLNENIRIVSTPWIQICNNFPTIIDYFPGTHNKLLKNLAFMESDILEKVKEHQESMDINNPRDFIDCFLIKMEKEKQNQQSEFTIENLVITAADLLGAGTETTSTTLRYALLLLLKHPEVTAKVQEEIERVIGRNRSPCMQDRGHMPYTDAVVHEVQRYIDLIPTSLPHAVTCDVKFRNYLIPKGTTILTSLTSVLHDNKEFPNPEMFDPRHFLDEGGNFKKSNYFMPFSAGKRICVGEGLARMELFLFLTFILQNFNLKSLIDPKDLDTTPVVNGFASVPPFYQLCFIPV
smiles,measurement,setting,value
N#CC1(N=NC2(C#N)CCCCC2)CCCCC1,Potency,[1],inactive
same,Potency,[2],5.03 µM (active)
same,Potency,[3],11.2 µM (active)
same,Potency,[4],inactive
same,Potency,[5],38.9 µM (active)
same,Potency,[6],11.2 µM (active)
N#CC(C#N)=C(C#N)C#N,Potency,[1],inactive
same,Potency,[2],58.9 µM (active)
same,Potency,[3],33.1 µM (active)
same,Potency,[4],41.7 µM (active)
same,Potency,[5],inactive
same,Potency,[6],20.9 µM (active)
Nc1ccccc1C(=O)OCCc1ccccc1,Potency,[1],inactive
same,Potency,[2],5.66 µM (active) and 8.94 µM (active)
same,Potency,[3],31.8 µM (active) and 35.6 µM (active)
same,Potency,[4],7.13 µM (active) and 7.1 µM (active)
same,Potency,[5],inactive
O=C1NC(=O)C(=O)C(=O)N1,Potency,[7],inactive
same,Potency,[2],inactive
same,Potency,[3],inactive
same,Potency,[4],inactive
same,Potency,[5],inactive
CC(C)CCON=O,Potency,[1],inactive
same,Potency,[2],inactive
same,Potency,[3],inactive
same,Potency,[4],inactive
same,Potency,[5],inactive
same,Potency,[6],inactive
Cc1nc2ccccc2c(=O)n1-c1ccccc1Cl,Potency,[1],inactive
same,Potency,[2],2.77 µM (active)
same,Potency,[3],39.1 µM (active)
same,Potency,[4],inactive
same,Potency,[5],inactive
O=C(O)C(Cl)(Cl)Br,Potency,[1],inactive
same,Potency,[2],inactive
same,Potency,[3],inactive
same,Potency,[4],inactive
same,Potency,[5],inactive
same,Potency,[6],inactive
O=C(CCl)CCl,Potency,[7],inactive
same,Potency,[2],inactive
same,Potency,[3],inactive
same,Potency,[4],inactive
same,Potency,[5],inactive
same,Potency,[6],inactive
Clc1ccc2ccccc2c1,Potency,[1],inactive
same,Potency,[2],inactive
same,Potency,[3],inactive
same,Potency,[5],inactive
same,Potency,[6],inactive
Nc1ccccc1C(=O)OCC(O)CO (centres undefined),Potency,[7],inactive
same,Potency,[2],inactive
same,Potency,[3],inactive
same,Potency,[4],inactive
same,Potency,[5],inactive
same,Potency,[6],inactive
CCCN(CCC)C(=O)Cc1c(-c2ccc(Cl)cc2)nc2ccc(Cl)cn12,Potency,[1],inactive
same,Potency,[3],9.77 µM (active)
same,Potency,[4],16.2 µM (active)
Nc1ccc2c(c1)Cc1ccccc1-2,Potency,[7],62.9 µM (active)
same,Potency,[2],8.88 µM (active)
same,Potency,[3],15.8 µM (active)
same,Potency,[4],1.25 µM (active)
same,Potency,[5],inactive
same,Potency,[6],14.1 µM (active)
C[Si](Cn1cncn1)(c1ccc(F)cc1)c1ccc(F)cc1,Potency,[7],26 µM (active) and 31.7 µM (active)
same,Potency,[2],58.3 nM (active) and 39.9 nM (active)
same,Potency,[3],1.84 µM (active) and 2 µM (active)
same,Potency,[4],32.8 µM (active) and 20 µM (active)
same,Potency,[5],45.1 µM (active)
same,Potency,[6],104 nM (active) and 126 nM (active)
CCOP(=O)(SC(C)CC)N1CCSC1=O (centres undefined),Potency,[7],inactive
same,Potency,[2],79.6 µM (active)
same,Potency,[3],63.3 µM (active)
same,Potency,[4],35.6 µM (active)
same,Potency,[5],inactive
C[N+]1(CCC(C(N)=O)(c2ccccc2)c2ccccc2)CCCCC1,Potency,[7],8.71 µM (active)
same,Potency,[2],inactive
same,Potency,[3],inactive
same,Potency,[4],inactive
same,Potency,[5],inactive
CC(C)C1(C)N=C(c2ncccc2C(=O)O)NC1=O (centres undefined),Potency,[7],inactive
same,Potency,[2],inactive
same,Potency,[3],inactive
same,Potency,[4],inactive
same,Potency,[5],inactive
CCCBr,Potency,[1],inactive
same,Potency,[2],inactive
same,Potency,[3],inactive
same,Potency,[4],inactive
same,Potency,[5],inactive
NC(=O)CF,Potency,[1],inactive
same,Potency,[2],inactive
same,Potency,[3],inactive
same,Potency,[4],inactive
same,Potency,[5],inactive
same,Potency,[6],inactive
CC(C)(C)NCC(O)c1cc(Cl)c(N)c(C(F)(F)F)c1 (centres undefined),Potency,[7],15.5 µM (active)
same,Potency,[2],inactive
same,Potency,[3],inactive
same,Potency,[4],inactive
same,Potency,[5],inactive
O=C(N[C@H]1CN2CCC1CC2)c1ccc2c(c1)OCCO2,Potency,[1],inactive
same,Potency,[2],inactive
same,Potency,[3],inactive
same,Potency,[4],inactive
same,Potency,[5],inactive
same,Potency,[6],inactive
O=C(Cc1ccccc1)c1ccccc1,Potency,[7],22.4 µM (active)
same,Potency,[2],11.2 µM (active)
same,Potency,[3],inactive
same,Potency,[4],12.6 µM (active)
same,Potency,[5],inactive
same,Potency,[6],inactive
NP(N)(=O)NC(=O)c1ccc(F)cc1,Potency,[1],inactive
same,Potency,[3],inactive
same,Potency,[5],inactive
same,Potency,[6],inactive
CCc1cnc(C2=NC(C)(C(C)C)C(=O)N2)c(C(=O)O)c1 (centres undefined),Potency,[7],inactive
same,Potency,[2],inactive
same,Potency,[3],inactive
same,Potency,[4],inactive
same,Potency,[5],inactive
CCCCCCCCCCCCN=C(N)N,"activity change, negative = inhibition",[1],1.01% [at 4.07 µM] (inactive)
same,"activity change, negative = inhibition",[3],-14.6% [at 4.07 µM] (inactive)
same,Potency,[4],2.2 µM (active)
same,"activity change, negative = inhibition",[5],-4.13% [at 2.72 µM] (inactive)
same,"activity change, negative = inhibition",[6],2.59% [at 4.07 µM] (inactive)
CC(C)OC(=O)Cc1ccccc1,Potency,[1],inactive
same,Potency,[3],inactive
same,Potency,[4],35.9 µM (active)
same,Potency,[5],inactive
same,Potency,[6],inactive
COc1cc(CC#N)cc(OC)c1OC,Potency,[1],inactive
same,Potency,[2],inactive
same,Potency,[3],inactive
same,Potency,[4],24.5 µM (active)
same,Potency,[5],inactive
C=CC(=O)NC(C)(C)CC(C)=O,Potency,[7],35.6 µM (active)
same,Potency,[2],inactive
same,Potency,[3],inactive
same,Potency,[4],inactive
same,Potency,[5],inactive
same,Potency,[6],inactive
NCCc1cc(O)c(O)cc1O,Potency,[1],inactive
same,Potency,[2],9.77 µM (active)
same,Potency,[4],inactive
same,Potency,[5],inactive
same,Potency,[6],inactive
SCc1ccccc1,Potency,[7],inactive
same,Potency,[2],7.31 µM (active)
same,Potency,[3],36.6 µM (active)
same,Potency,[4],32.6 µM (active)
CC[N+]1(CCOC(=O)C(O)(c2ccccc2)c2ccccc2)CCCCC1,Potency,[7],0.977 µM (active)
same,Potency,[2],inactive
same,Potency,[3],inactive
same,Potency,[4],inactive
same,Potency,[5],inactive
FC(F)OC(F)(F)C(F)Cl (centres undefined),Potency,[1],inactive
same,Potency,[2],inactive
same,Potency,[3],inactive
same,Potency,[4],35.6 µM (active)
same,Potency,[5],inactive
same,Potency,[6],inactive
